Hits are enriched below; roughly 3.8% of the tested compounds scored in any of these assays.
Nrf2 inh: blocks Nrf2 signaling. A549 ARE-Fluc reporter, luciferase luminescence, 18-24 h. Potency, µM (doses to about 46 µM), for inactives: at the highest dose activity change, negative = inhibition, actives largely listed as inhibitors. 360,000 compounds, 2.1% hits; further: on the % scale 0 is the no-effect control and ±100 the full control effect; nearly all actives have a fitted effect of over 60% in size
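In this cell-based qHTS, ARE-driven firefly luciferase in A549 cells reports Nrf2 activity; the luminescent signal after BugLite lysis is the measured value, with a prior CellTiter-Fluor read for cell health.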
A549 viability: A549 cytotoxicity, counter-screen for Nrf2 inhibitors. A549 ARE-Fluc cells, CellTiter-Fluor viability, 18-24 h. Potency, µM (top dose mostly 46 µM), inactives show at the highest dose activity change, negative = cytotoxicity, actives largely listed as inhibitors. 390,000 compounds, 0.16% hits. AID 504648; further: on the % scale 0 is the no-effect control and ±100 the full control effect
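A549 ARE_Fluc cells in 5% FBS OPTI-MEM were exposed to compounds in concentration-response for 18-24 h at 37 deg C. Viability was read by CellTiter-Fluor fluorescence (Ex 405/Em 525) after 30 min, before the luciferase read.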
ELG1 DNA repair: inhibitors of ELG1-dependent DNA repair in HEK293T cells | 330,000 compounds, 2.3% hits | Potency, µM (doses to about 46.1 µM), without a hit: at the top dose activity change, negative = inhibition, actives largely listed as inhibitors | HEK293T ELG1-luciferase reporter, luminescence, 16 h; DNA damage induced by 5-fluorouridine; further: on the % scale 0 is the no-effect control and ±100 the full control effect; nearly all actives have a fitted effect of over 55% in size
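Luminescence from the luciferase reporter, measured 30 min after ONE-Glo reagent at room temperature, was the read-out. Beforehand, 2,000 cells per well were exposed for 16 hr at 37 °C to 5-fluorouridine together with compound or vehicle.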
mIDH1 inhibitor: blocks human mutant IDH1 R132H enzyme | O75874 | IDH1-R132H enzyme, NADPH consumption, diaphorase/resazurin fluorescence | Potency, µM (top dose mostly 76.6 µM), inactives show top-dose activity change, negative = inhibition, usual class: inhibitors | 390,000 compounds, 0.093% hits | AID 602179; further: on the % scale 0 is the no-effect control and ±100 the full control effect; nearly all actives have a fitted effect of over 65% in size
Target sequence (O75874 whole entry R132H, stated change not applied): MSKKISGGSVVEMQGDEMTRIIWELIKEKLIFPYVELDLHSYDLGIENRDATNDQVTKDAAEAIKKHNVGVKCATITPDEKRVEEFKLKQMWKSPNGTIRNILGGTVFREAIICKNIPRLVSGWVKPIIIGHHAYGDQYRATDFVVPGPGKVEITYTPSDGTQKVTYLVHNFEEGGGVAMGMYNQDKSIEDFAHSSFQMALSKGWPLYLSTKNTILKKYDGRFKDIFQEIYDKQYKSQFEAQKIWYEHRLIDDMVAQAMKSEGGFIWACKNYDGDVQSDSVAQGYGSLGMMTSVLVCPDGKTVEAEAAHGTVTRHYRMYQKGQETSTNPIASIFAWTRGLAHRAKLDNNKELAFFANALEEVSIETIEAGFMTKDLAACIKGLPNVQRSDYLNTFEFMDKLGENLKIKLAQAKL
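IDH1-R132H (0.5 ug/mL) preincubated 30 min with compound, then NADPH (0.016 mM) and alpha-KG (2 mM) added; 80 min at RT, pH 7.5. Remaining NADPH coupled via diaphorase/resazurin to fluorescence (540/590 nm); concentration-response curves normalized to no-enzyme control.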
Nrf2 activator: activates Nrf2 signaling. AREc32 ARE-luciferase reporter (MCF7-derived line), luminescence, 24 h. Potency, µM (titrated, usually from 46.1 µM), for inactives: at the top dose activation, usual class: activators. 410,000 compounds, 0.31% hits. AID 624171; further: % of control where 0% means no effect; nearly all actives have a fitted effect of over 65% in size
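ARE-driven firefly luciferase activity in AREc32 cells measured after a 24 hr compound exposure at 37 deg C, using Steady-Glo reagent and a 30 min room-temperature hold.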
Numbers without * were called inactive; ? = inconclusive; . = no result given; [ ] = another dose, or the depositor's remark. The call rests on the fitted dose curve; in most records, active means well fitted curve in the direction sought with a large enough effect; inconclusive means small, poorly fitted or top-dose-only effect, or another doubt; inactive means no such curve, though single readings can be large; an effect the other way counts as inactive or inconclusive. Potency means the concentration at half of the fitted maximal effect.

SMILES	Nrf2 inh	A549 viability	ELG1 DNA repair	mIDH1 inhibitor	Nrf2 activator
COc1ccccc1NS(=O)(=O)c1cc(NC(=O)Nc2cccc(C)c2)ccc1N1CCCCC1	4.2%	0.3%	?	0.9%	1.9%
CC(C)n1c(SCC(=O)Nc2nc3ccccc3s2)nc2c1c(=O)n(C)c(=O)n2C	?	2.2%	.	2.0%	2.3%
COc1ccc(-n2nc(C(=O)NCC(=O)Nc3cc(OC)c(OC)c(OC)c3)c3ccccc3c2=O)cc1OC	-17.8%	-2.6%	2.31µM*	-5.7%	0.2%
COc1ccc(-n2c(=O)c(CCC(=O)N3CCC(C)CC3)nc3ccccc32)cc1	-7.9%	-3.0%	-3.9%	-8.5%	0.2%
O=C(Nc1ccc(Cl)cc1)Nc1ccccn1	?	-3.7%	?	2.1%	10µM*
Cc1ccc(-c2noc(-c3ccc(NC4CCCC4)c([N+](=O)[O-])c3)n2)cc1	1.3%	0.6%	.	0.0%	0.9%
COc1ccc(-n2nc3c(N4CCCC(C(=O)NCc5ccccc5C)C4)nnc(C)c3c2C)cc1 (stereo not given)	20.6µM*	18.4µM*	.	4.4%	-2.9%
COc1ccc(S(=O)(=O)N(CC(=O)N2CCN(c3ccccc3OC)CC2)c2ccccc2)cc1	-27.2%	-7.5%	20.6µM*	6.8%	-0.2%
Fc1ccc2[nH]c3c(NCc4ccccc4)ncnc3c2c1	18.4µM*	-13.8%	?	-5.5%	6.3%
c1ccc2c(N3CCCCC3)nnc(N3CCCCC3)c2c1	.	.	-1.2%	.	.
Cc1cc(C)c(S(=O)(=O)Nc2ccc(-c3ccc(N4CCCCCC4)nn3)cc2)c(C)c1	.	-7.2%	.	-11.5%	0.4%
CCN(C(=O)Cn1c(C(=O)OC)cc2sc(Cl)cc21)c1cccc(C)c1	13.4%	5.8%	.	-21.0%	3.2%
Oc1ccc(N=Cc2ccc(OCc3ccccc3)cc2)cc1	?	?	?	25.7%	14.1µM*
O=S(=O)(c1cccc(F)c1)N1CCN(c2nc(-c3cccnc3)nc3ccccc23)CC1	?	-13.0%	10.3µM*	-14.2%	0.1%
O=C(Nc1cccc(S(=O)(=O)N2CCCC2)c1)c1ccc2c(=O)n3c(nc2c1)CCCCC3	11.6µM*	-16.8%	5.8µM*	2.0%	-0.2%
O=C(c1ccccc1O)N(Cc1ccccc1)Cc1ccccc1	2.8%	4.1%	.	.	.
Cc1ccn2c(-c3csc(NCc4ccccc4)n3)c(C)nc2c1	25.9µM*	?	?	1.3%	5.6%
O=C(O)/C=C/c1cccc(NS(=O)(=O)c2ccccc2)c1	-6.7%	-5.4%	-4.8%	19.6%	-0.3%
Cc1onc(-c2ccccc2Cl)c1C(=O)OCC(=O)Nc1ccc2c(c1)OCO2	?	-10.4%	-5.4%	-2.8%	3.2%
COC(=O)C[C@@H]1C[C@H]2c3cc(NS(C)(=O)=O)ccc3O[C@H]2[C@H](CO)O1	.	.	.	0.1%	0.4%
CCN(CC)CC(=O)Nc1c(C)cccc1C	.	-0.6%	1.9%	2.9%	-0.8%
O=C(Nc1ccc2oc(-c3ccccc3)nc2c1)c1ccc2c(c1)OCCO2	9.2µM*	?	?	-2.7%	-0.5%
Cc1ccc2c(c1)C(c1ccccc1)N(C(=O)c1cccc([N+](=O)[O-])c1)CC(=O)N2 (stereo not given)	?	-1.0%	13µM*	7.3%	1.3%
COc1ccc(OC)c(-c2csc(-c3c(N)c(C(=O)c4ccc(Cl)cc4)n4ccccc34)n2)c1	1.4%	-0.1%	.	.	0.5%
CCOC(=O)c1ccc(NC(=O)CSc2nc3c(c(=O)n2C)SC(C)C3)cc1 (stereo not given)	?	-8.8%	20.6µM*	0.3%	1.7%
SMILES	Nrf2 inh	A549 viability	ELG1 DNA repair	mIDH1 inhibitor	Nrf2 activator
COc1ccc(CCNC(=O)c2ccc3c(c2)CCN3S(=O)(=O)c2ccc(C)cc2)cc1	?	-0.1%	.	0.0%	0.7%
CCN1CCc2nc3ccccc3c(C(=O)Nc3ccc(NC(C)=O)cc3)c2C1	13.3%	1.0%	-2.3%	2.3%	0.3%
CCc1ccc(N(C(=O)Cc2cccs2)C(C(=O)NC2CCCCC2)c2cn(C)nc2C)cc1 (stereo not given)	5.6%	-12.9%	11.4%	-0.5%	0.4%
CCCNC(=O)c1cc(S(=O)(=O)N2CCc3ccccc32)cn1C	11.6µM*	-11.6%	-3.0%	18.3%	0.4%
CCC(=O)N1CCc2cc(Br)cc(S(=O)(=O)N3CCC(C(=O)Nc4ccccc4F)CC3)c21	13µM*	0.6%	.	6.2%	0.3%
Cc1cc(C)c(S(=O)(=O)NCC(c2ccc(N(C)C)cc2)N2CCc3ccccc32)c(C)c1 (stereo not given)	.	0.3%	.	14.3%	4.8%
CCOc1cc(C(=O)Nc2cc(C)on2)cc(OCC)c1OCC	-14.4%	0.8%	20.6µM*	3.4%	3.0%
c1ccc(CN2CCN(c3nc4ccccc4c4ccccc34)CC2)cc1	-15.7%	1.0%	-16.9%	2.3%	4.3%
Cc1nn(C)c(C)c1NC(=O)CCSc1nc(-c2ccco2)cc(C(F)(F)F)n1	-19.7%	-1.9%	-18.3%	12.8%	1.3%
COc1ccccc1/C=C/C(=O)N1CCN(S(=O)(=O)c2cccs2)CC1	-11.5%	-0.7%	20.6µM*	-12.0%	0.3%
CC(C)(C)n1nnnc1C(c1cccs1)N(Cc1ccccc1)Cc1ccco1 (stereo not given)	20.6µM*	-9.2%	-21.4%	0.0%	9.0%
COCCCn1c(C(=O)NC2CCCCC2C)cc2c(=O)n3cccc(C)c3nc21 (stereo not given)	8.2%	4.7%	13µM*	-0.3%	-0.1%
COc1ccc(S(=O)(=O)Nc2ccc3c(c2)C(=O)N([C@@H](C)CO)C[C@H](C)[C@H](CN(C)S(=O)(=O)c2ccc(F)cc2)O3)cc1	-19.4%	-8.0%	20.6µM*	2.7%	4.6%
c1ccc(-c2nc(-c3ccco3)n3ccccc23)cc1	3.4%	5.5%	-25.0%	4.3%	11.2µM*
N#Cc1nc(COc2ccccc2Cl)oc1NCCc1ccccc1	?	-7.2%	.	19.3%	6.3%
CCN(CC)S(=O)(=O)c1ccc2[nH]cc(C(=O)NCCC3=CCCCC3)c(=O)c2c1	?	-16.7%	13µM*	1.7%	2.8%
Cc1nc2c(=O)n(C)c(=O)n(C)c2nc1Cl	18.4µM*	?	?	3.2%	?
COc1ccc(NC(=O)CN2C(=O)C(c3ccc(C(C)(C)C)cc3)=NC2(C)C)cc1Cl	13.4%	-0.5%	.	.	-0.3%
CCOc1ccc(C(=O)CC(NCc2cccs2)C(=O)O)cc1 (stereo not given)	3.3%	1.2%	7.7%	-1.7%	11.2µM*
CC1C(=O)OC(c2ccc(Cl)cc2)C(C)(C)C1=O (stereo not given)	-5.6%	-0.8%	-1.6%	19.3%	0.1%
NC(=O)c1ccc(N2CCN(c3ccccc3O)CC2)c([N+](=O)[O-])c1	-4.8%	0.8%	16.4µM*	4.2%	1.7%
C#CCn1c(=NC(=O)c2ccco2)sc2cccc(Cl)c21	5.4%	-2.6%	22.4%	-2.2%	3.98µM*
Cc1oc(C(C)(C)C)cc1C(=O)NCc1ccc2c(c1)OCO2	?	-11.7%	8.0%	7.5%	-0.6%
COc1ccc(C(=O)Nc2ccc3oc(-c4cccc(F)c4)nc3c2)cc1OC	?	-4.3%	27.5%	-1.1%	-0.7%
COC(=O)C1=C(C(=O)OC)[C@@H]2N(C)c3ccccc3[C@@]23C[C@@H](C(=O)OC)N(C(=O)c2cc(C)oc2C)C3=N1	18.4µM*	-29.3%	-14.2%	-1.2%	-0.7%

Screening results (PubChem BioAssay)
